Drawing on PubChem BioAssay AID720706 (Broad Institute, 2013), this text covers GFP signal change (wild-type ribosome), OD600 change and RFP signal change for 39 molecules.

Hit rate of the full screen: of about 350,000 compounds, about 5,500 (1.6%) were called active. This is one part of a sample in which actives are shown more often than they occur.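 How the source made its calls: active means significant combined selectivity score with lowered wild-type GFP, culture density cut under 30%, mutant RFP and density less affected; inactive means any of these conditions unmet.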

The assay can be described thus: GFP drop in mixed WT/humanized-ribosome E. coli culture – GFP/RFP fluorescence, OD600, single point, bacterial rRNA inhibitor project, primary screen (AID 720706). Conditions: E. coli WT GFP vs humanized-ribosome RFP mutants, 24 h; GFP signal change (wild-type ribosome): stronger effect = lower value, DMSO median 0, no signal -100; OD600 change: measured here: OD600 growth, DMSO median 0, no signal -100; RFP signal change: measured here: RFP humanized mutant strains, DMSO median 0, no signal -100, concentration not given here.
Regarding `CN1CCN(CCNC(=O)Nc2ccc([N+](=O)[O-])cc2)CC1`, the GFP signal change (wild-type ribosome) was 3.04% (inactive), the OD600 change is -6.09% and the RFP signal change is -2.6%.

For the molecule `CC1CCN(C(=O)CCNC(=O)c2ccccc2)CC1`, the GFP signal change (wild-type ribosome) is 9.31% (inactive), the OD600 change is 16.3% and the RFP signal change is -0.0995%.

For `COc1ccc(/C(C)=N/NC(=O)CCC(=O)Nc2ccc(Cl)cc2Cl)c(OC)c1`, the GFP signal change (wild-type ribosome) is -6.41% (inactive), the OD600 change is -4.28% and the RFP signal change is 3.43%.

`CCOC(=O)C(=Cc1ccccc1OC)C(=O)OCC`: the GFP signal change (wild-type ribosome) is -1.94% (inactive), the OD600 change was -6.41% and the RFP signal change worked out at -3.6%.

Take `CC(C)NC(=O)N[C@@H]1CC[C@H](CC(=O)NC2Cc3ccccc3C2)O[C@H]1CO`: the GFP signal change (wild-type ribosome) is 1.59% (inactive), the OD600 change was 0.47% and the RFP signal change is -1.63%.

For `COc1ccccc1-c1cnc2c(c1)C(=O)N([C@@H](C)CO)C[C@@H](C)[C@@H](CN(C)C(=O)c1cccnc1)O2`, the GFP signal change (wild-type ribosome) is 4.96% (inactive), the OD600 change amounted to -0.255% and the RFP signal change came out at -1.54%.

Turning to `CSc1ccc(CNCCN2CCOCC2)cc1`, the GFP signal change (wild-type ribosome) was 6.43% (inactive), the OD600 change is 16.1% and the RFP signal change turned out to be -0.625%.

For the molecule `N#CCSc1nn(-c2ccc(F)cc2)c(=S)s1`, the GFP signal change (wild-type ribosome) was -34% (active), the OD600 change was -20.7% and the RFP signal change came to -5.63%.

With `O=C(N[C@@H](Cc1ccccc1)C(=O)OCc1ccccc1)c1nc[nH]c1C(=O)N[C@@H](Cc1ccccc1)C(=O)OCc1ccccc1`, the GFP signal change (wild-type ribosome) is 8.68% (inactive), the OD600 change was 15.5% and the RFP signal change stood at -0.702%.

`COc1ccc(-c2cc(C(=O)N3CCN(Cc4ccc5c(c4)OCO5)CC3)on2)cc1OC`: the GFP signal change (wild-type ribosome) is -30.2% (active), the OD600 change was -22.1% and the RFP signal change was 4.69%.

For the molecule `O=C(Cc1ccc(Br)cc1)NCCc1ccccc1`, the GFP signal change (wild-type ribosome) is -13.7% (inactive), the OD600 change is 6.7% and the RFP signal change is -2.35%.

Take `O=C(NCC1CC1)[C@@H]1[C@@H](CO)[C@@H]2Cn3c(ccc(-c4ccncc4)c3=O)[C@H]1N2Cc1nccs1`: the GFP signal change (wild-type ribosome) is 2.96% (inactive), the OD600 change was 4.86% and the RFP signal change worked out at -1.83%.

Take `Cc1nnc(N/N=C/c2ccccn2)[nH]c1=O`: the GFP signal change (wild-type ribosome) was -26% (active), the OD600 change is 6.61% and the RFP signal change is 2.3%.

For the molecule `COc1ccccc1NC(=O)N[C@H]1CC[C@@H](CC(=O)NCc2ccc(Cl)c(Cl)c2)O[C@H]1CO`, the GFP signal change (wild-type ribosome) is -9.75% (inactive), the OD600 change is -22.7% and the RFP signal change is 1.88%.

In the case of `O=C1C(Sc2cccc(F)c2)=C[C@@]2(O)CC[C@@H](O)[C@]1(Sc1cccc(F)c1)[C@H]2O`, the GFP signal change (wild-type ribosome) is -37% (active), the OD600 change was -28.5% and the RFP signal change was determined as -4.19%.

Take `COc1ccc(S(=O)(=O)Nc2ccc3c(c2)CC(=O)N([C@H](C)CO)C[C@H](C)[C@@H](CN(C)C)O3)cc1`: the GFP signal change (wild-type ribosome) was 2.15% (inactive), the OD600 change is 13.2% and the RFP signal change is -1.01%.

Turning to `OCc1ccc(OCCCOc2cccc3cccnc23)cc1`, the GFP signal change (wild-type ribosome) is -10.7% (inactive), the OD600 change stood at -8.81% and the RFP signal change came out at -4.97%.

In the case of `COC(=O)[C@@]1(C)[C@H]2C(=O)N(Cc3ccccc3)C(=O)[C@H]2[C@H]2CN=C(SCC3CC3)N21`, the GFP signal change (wild-type ribosome) is -47.6% (inactive), the OD600 change is -80% and the RFP signal change amounted to -15.4%.

Consider `O=C(C1CCCC1)N1CC(=O)N2[C@H](CO)[C@H](c3ccc(Br)cc3)[C@@H]2C1`, for which the GFP signal change (wild-type ribosome) is -0.977% (inactive), the OD600 change is -0.944% and the RFP signal change was 0.246%.

As for `CO[C@H]1CN(C)C(=O)c2ccc(NC(=O)C3CC3)cc2OC[C@H](C)N(C(=O)CN2CCOCC2)C[C@@H]1C`, the GFP signal change (wild-type ribosome) is 2.07% (inactive), the OD600 change was 1.32% and the RFP signal change was determined as -3.59%.

Turning to `CC(C)CNS(=O)(=O)c1ccc(CCC(=O)NCc2ccc(Cl)cc2)cc1`, the GFP signal change (wild-type ribosome) was 10.8% (inactive), the OD600 change is 11.2% and the RFP signal change amounted to -2.51%.

For `CC1CCCCC12NC(=O)N(CC(=O)OCc1c(F)cccc1Cl)C2=O` (configuration not stated), the GFP signal change (wild-type ribosome) was -24.1% (active), the OD600 change is -16.3% and the RFP signal change is 0.314%.

On to `CCCN(C)C[C@@H]1OCCCC[C@@H](C)Oc2ccc(NC(=O)CCCN(C)C)cc2C(=O)N([C@H](C)CO)C[C@@H]1C`, for which the GFP signal change (wild-type ribosome) is -2.58% (inactive), the OD600 change came out at 6.85% and the RFP signal change is -0.525%.

Take `Cc1ccccc1-n1nnnc1SCCCC(=O)c1ccc(F)cc1`: the GFP signal change (wild-type ribosome) is -23.1% (active), the OD600 change was -14.2% and the RFP signal change is -2.44%.

For `COc1ccc(CCNC(=O)Cc2ccc(C)cc2)cc1OC`, the GFP signal change (wild-type ribosome) was 1.64% (inactive), the OD600 change is 11.3% and the RFP signal change is -4.01%.

Consider `COC(=O)c1c(C)oc(C)c1S(=O)(=O)NCc1ccc(Cl)cc1`, for which the GFP signal change (wild-type ribosome) was -11.3% (inactive), the OD600 change is -4.55% and the RFP signal change is -0.764%.

Take `Cc1nn(-c2ccccc2)c(C)c1/C=N/NC(=O)CSc1nc2ccccc2c(=O)n1-c1ccccc1`: the GFP signal change (wild-type ribosome) was 14.9% (inactive), the OD600 change was 17.7% and the RFP signal change amounted to -2.02%.

As to `CC(=O)N1N=C(c2ccncc2)OC1(Cc1ccccc1)Cc1ccccc1`, the GFP signal change (wild-type ribosome) was -37.5% (active), the OD600 change is -22% and the RFP signal change was -2.93%.

As for `COc1ccc2c3c(n(C)c2c1)[C@@H](CO)N(C)CC31CN(S(=O)(=O)c2cccs2)C1`, the GFP signal change (wild-type ribosome) was 0.733% (inactive), the OD600 change was -9.82% and the RFP signal change was -0.435%.

For `CCOc1ccccc1CNS(=O)(=O)c1cc(-c2cc(C)no2)ccc1C`, the GFP signal change (wild-type ribosome) is -6.17% (inactive), the OD600 change was found to be -29.1% and the RFP signal change came to -15.4%.

In the case of `COc1ccc(CC2(CO)CCN(Cc3cnn(C)c3)CC2)cc1`, the GFP signal change (wild-type ribosome) was 25.9% (inactive), the OD600 change came out at 13% and the RFP signal change came to 1.82%.

Turning to `COC(=O)C[C@@H]1C[C@@H]2c3cc(NC(=O)NC4CCCC4)ccc3O[C@@H]2[C@@H](CO)O1`, the GFP signal change (wild-type ribosome) was 1.15% (inactive), the OD600 change turned out to be -0.449% and the RFP signal change is -0.687%.

Turning to `C[C@H](CO)N1C[C@H](C)[C@@H](CN(C)C(=O)c2ccncc2)Oc2cc(/C=C/c3ccccc3)ccc2S1(=O)=O`, the GFP signal change (wild-type ribosome) was -0.655% (inactive), the OD600 change is -10% and the RFP signal change is 0.748%.

As to `COc1ccc(S(=O)(=O)N2CCCCCC2)cc1C(=O)N(C)Cc1cccc(OC)c1OC`, the GFP signal change (wild-type ribosome) was -11.5% (inactive), the OD600 change is -16.8% and the RFP signal change came to 3.6%.

Turning to `C[C@@H]1CN([C@H](C)CO)C(=O)c2cc(NS(=O)(=O)c3ccc(F)cc3)ccc2O[C@@H]1CN(C)S(C)(=O)=O`, the GFP signal change (wild-type ribosome) is 3.23% (inactive), the OD600 change was 5.12% and the RFP signal change stood at -0.699%.

With `COc1cccc(-c2noc(C3CCCN(C(=O)c4ccc(F)cc4)C3)n2)c1` (configuration not stated), the GFP signal change (wild-type ribosome) is -16% (inactive), the OD600 change is -14.3% and the RFP signal change is 1.71%.

For `C[C@H](CO)N1C[C@H](C)[C@@H](CN(C)S(C)(=O)=O)Oc2ccc(NC(=O)Nc3ccc4c(c3)OCO4)cc2CC1=O`, the GFP signal change (wild-type ribosome) is -0.075% (inactive), the OD600 change was 5.52% and the RFP signal change was determined as 1.12%.

On to `Cc1ccc(S(=O)(=O)N(C)C[C@@H]2OCCCC[C@@H](C)Oc3ccc(NC(=O)C4CCCCC4)cc3C(=O)N([C@H](C)CO)C[C@H]2C)cc1`, for which the GFP signal change (wild-type ribosome) was -2.75% (inactive), the OD600 change is -2.24% and the RFP signal change is 1.84%.

With `O=S(=O)(c1ccccc1)N1CC[C@@H]2[C@H]1c1cc(C#Cc3cccc(F)c3)ccc1N[C@@H]2CO`, the GFP signal change (wild-type ribosome) was -1.75% (inactive), the OD600 change is 20.2% and the RFP signal change was -0.35%.
